Screening data as filed in PubChem BioAssay.
Most compounds without a hit are left out; they make up all but 1.1% or so of the library.
HTR5A inv ctr – counter-screen for OPRM1-OPRD1 inverse agonists: human HTR5A inverse agonism; inhibition, % at 9.3 µM; 340,000 tested, 0.083% active; HTR5A cell line, luminescence; in the data active = inhibition mostly above about 23%, no sharp cut-off; inactive = mostly below about 18%;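 note: 0% = cells with DMSO and 100% = no-cell wells with DMSO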
Target sequence (P47898 whole entry, looked up): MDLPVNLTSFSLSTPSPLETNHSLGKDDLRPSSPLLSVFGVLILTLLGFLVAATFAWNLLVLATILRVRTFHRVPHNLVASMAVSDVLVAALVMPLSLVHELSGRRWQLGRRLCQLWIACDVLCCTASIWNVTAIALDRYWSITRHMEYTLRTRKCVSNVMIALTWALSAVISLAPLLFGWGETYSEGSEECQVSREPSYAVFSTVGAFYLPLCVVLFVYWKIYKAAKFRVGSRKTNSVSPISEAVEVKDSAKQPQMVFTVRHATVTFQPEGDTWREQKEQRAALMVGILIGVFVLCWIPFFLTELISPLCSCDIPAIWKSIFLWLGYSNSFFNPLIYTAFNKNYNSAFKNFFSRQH
OPRM1-OPRD1 inv – inverse agonists of human mu-delta opioid receptor heterodimerization; P35372+P41143; cell-based MOR-DOR heterodimer luminescence, inverse agonism; inhibition, % at 9.3 µM; 340,000 tested, 0.21% active; AID 504357; in the data active = inhibition above about 22%, passing the limit was not always enough;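 note: 0% = cells with DMSO and 100% = wells without cells with DMSO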
MOR-DOR ag – OPRM1-OPRD1 heterodimerization agonism | P35372+P41143 | cells, luminescence | activation, % at 9.3 µM | 340,000 tested, 0.3% active;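 note: 0% = vehicle-treated cells and 100% = reference agonist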
HTR5A ag – HTR5A agonism, opioid heterodimer counter-screen; 340,000 tested, 0.61% active; HTR5A agonist assay, luminescence, cell-based; AID 504692; activation, % at 9.3 µM; in the data active = activation mostly above about 9.5%, no sharp cut-off; inactive = mostly below about 7.6%;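 note: 0% = cells with vehicle only and 100% = reference agonist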
MOR-DOR ag conf – confirmation of human OPRM1-OPRD1 heterodimerization agonists | shares compounds with MOR-DOR ag | cells, MOR-DOR heterodimerization, luminescence complementation | activation, % at 9.3 µM | 830 tested, 45% active | AID 504904;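 note: 0% = vehicle-treated cells and 100% = reference agonist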
HTR5A ag counter – activates human HTR5A in OPRM1-OPRD1 agonist counter-screen; shares compounds with MOR-DOR ag; HTR5A agonist counterscreen, cell luminescence; activation, % at 9.3 µM; 830 tested, 8% active; AID 504905; in the data active = activation above about 17%;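 note: 0% = vehicle-treated cells and 100% = reference agonist response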
* hit, by the source's call; i = inactive; x = no result shown. Cut-off read from the data, not from the text of the source, unless noted: active = activation above about 18%; inactive = the rest.

SMILES	HTR5A inv ctr	OPRM1-OPRD1 inv	MOR-DOR ag	HTR5A ag	MOR-DOR ag conf	HTR5A ag counter
CCOC(=O)c1[nH]c(CO)c(C(=O)OCC)c1C	-15	10	-2	4	x	x
CN(C)C(CNC(=O)C1CCN(S(=O)(=O)c2cccc(C(F)(F)F)c2)CC1)c1ccccc1 (stereo not given)	0	-119	22*	0	140*	3
Fc1ccc(CN2CCN(C(c3ccccc3)c3ccccc3)CC2)cc1	4	-76	16	-1	x	x
O=C1OCc2cccc3cccc1c23	-6	1	0	-1	x	x
O=C(Nc1ccccc1N1CCOCC1)C1CCN(S(=O)(=O)c2ccc(Cl)cc2)CC1	-4	18	-3	3	x	x
Cc1ccc(C)c(NC(=O)C2CCCN(S(=O)(=O)c3c(C)nn(C)c3C)C2)c1 (stereo not given)	-4	3	-1	0	x	x
CC(=O)NCCC(=O)Nc1nc2ccc(Oc3ccccc3)cc2s1	3	10	-1	-1	x	x
O=C(CN1CCN(C(=O)c2ccco2)CC1)Nc1ccc(F)cc1F	-2	18	-4	5	x	x
Cc1ccc(OCCOc2ccc(Br)cc2/C=N\NC(N)=O)cc1	-20	-98	20*	8	1	71*
CCOc1ccc(-c2nnc(NC(=O)Cc3ccc(OC)cc3)o2)cc1	4	10	-2	-1	x	x
CC(=O)Nc1ccc(NC(=O)Nc2ccc3c(c2)N(C)C(=O)CS3)cc1	-5	-150	21*	2	3	2
COc1ccccc1CN(Cc1nc2ccccc2c(=O)[nH]1)S(=O)(=O)c1ccc2ccccc2c1	5	-120	20*	-2	-1	0
N=c1n(Cc2ccccc2)c2ccccc2n1CC(O)COc1ccccc1 (stereo not given)	7	-225	43*	-2	0	-7
CN(C)C(CNC(=O)NC1CCCCC1)c1cccnc1 (stereo not given)	3	i	158*	1	148*	-2
Cc1ccc(S(=O)(=O)Nc2nc(C)c(C(=O)Nc3ccccc3)s2)cc1	-2	6	-1	1	x	x
CC(C)(C)NC(=O)CN1CCCN(C(=O)c2cccc(S(=O)(=O)N3CCc4ccccc43)c2)CC1	2	-4	1	-1	x	x
Cc1ccc(Cn2ccsc2=NC(=O)COC(=O)c2ccc(NC(=O)CC#N)cc2)cc1	-9	12	-3	1	x	x
Cc1cccc(CC(=O)Nc2sc(C(C)C)cc2C(=O)N2CCOCC2)c1	-2	-9	2	-2	x	x
CSCCC(NS(=O)(=O)c1ccc(C)cc1)C(=O)N1CCN(C(c2ccccc2)c2ccccc2)CC1 (stereo not given)	-8	-278	57*	-1	4	8
O=C(CSc1ccccc1)Nc1ccc(-c2nc3ccccc3[nH]2)cc1	-32	-111	22*	8	5	-2
Cc1ccc(NC(=O)CNCC(c2ccccc2)N(C)C)cc1F (stereo not given)	16	-205	40*	3	-2	-3
COCCNC(=O)C(c1ccc(F)cc1)N(Cc1ccccc1)C(=O)CCC(=O)Nc1nccs1 (stereo not given)	9	5	-1	-2	x	x
CN1CCN(c2ccc(NC(=O)c3ccc(-c4ccc(Cl)cc4)o3)cc2)CC1	-31	i	306*	9	20*	-2
Cc1ccc(Cn2c(=N)n(CC(O)COc3ccccc3)c3ccccc32)cc1 (stereo not given)	8	-140	24*	-5	61*	2
O=[N+]([O-])c1ccc(N2CCN(CCO)CC2)cc1Sc1ccccn1	21	4	0	-2	x	x
SMILES	HTR5A inv ctr	OPRM1-OPRD1 inv	MOR-DOR ag	HTR5A ag	MOR-DOR ag conf	HTR5A ag counter
Cc1cc(-c2nn(-c3ccccc3F)cc2CN2CCN(c3ccccn3)CC2)c(C)s1	3	-135	28*	-1	3	0
COc1ccc(F)cc1CN1CCN(C(=O)CCC(=O)Nc2nnc(C(C)C)s2)CC1	-28	-143	25*	-8	25*	3
C/C(=C\c1ccccc1)CN1CCN(c2cccc(Cl)c2)CC1	1	-5	1	0	x	x
CCC(=O)NC(C)C(c1cccs1)N1CCN(c2ccccc2)CC1 (stereo not given)	16	-177	31*	-4	0	2
COc1ccc(Cl)cc1NS(=O)(=O)c1cccc(C(=O)NC2CCN(Cc3ccccc3)CC2)c1	1	-76	18*	0	26*	1
COc1ccc(-c2nn(-c3ccccc3C)cc2CNCc2cccnc2)cc1F	19	-328	72*	-4	134*	5
CCc1ccc(NC(=O)CCCNC(=O)Cn2cnc3sc(C)c(C)c3c2=O)cc1	8	-13	2	-3	x	x
Cc1ccc(C)c(N2CCN(C(=O)Nc3ccc4c(c3)N(C)C(=O)CS4)CC2)c1	0	-20	3	0	x	x
CC1(NC(=O)CC(c2ccccc2)(c2ccccc2)c2ccccc2)CCN(CCCc2ccccc2)C1=O (stereo not given)	18	i	237*	3	193*	-2
CCc1cccc(C)c1NC(=S)NCC(c1cccnc1)N(C)C (stereo not given)	10	i	139*	-4	129*	2
CCOC(=O)C1=CN(Cc2cccc(F)c2)S(=O)(=O)N(C)C1c1ccc(F)c(Cl)c1 (stereo not given)	1	4	-1	0	x	x
CCc1cccc(C)c1NC(=S)NCc1ccccc1	-18	-9	1	11	x	x
CN1CCC(CC(C(=O)N2CCCC2)(c2ccccc2)c2ccccc2)C1 (stereo not given)	1	-307	63*	0	4	-1
COCCCN(CC(=O)Nc1ccc(N2CCOCC2)cc1)S(=O)(=O)c1ccc(Cl)cc1	13	15	-3	-5	x	x
O=C(Cc1c(F)cccc1Cl)Nc1ccc(S(=O)(=O)Nc2nccs2)cc1	3	6	-1	-4	x	x
Cc1ccc(S(=O)(=O)Nc2cccc(C(=O)NCC(c3ccco3)N(C)C)c2)cc1F (stereo not given)	2	-44	8	-1	x	x
O=S(=O)(NC1CC1)c1ccc(S(=O)(=O)N2CCCC3(CCCCC3)C2)cc1	-22	-227	40*	6	32*	2
O=C(COc1cccc(Br)c1)NN=C1c2ccccc2-c2ccccc21	-12	12	-2	1	x	x
O=C(Nc1ncc(Cc2ccc(SC(F)F)cc2)s1)c1ccc(OC(F)F)cc1	-42	-98	19*	1	16	1
CN(C)c1ccc(CNC(=O)CCS(=O)(=O)c2ccc3c(c2)n(C)c(=O)c(=O)n3C)cc1	2	2	0	-2	x	x
CCOC(=O)C1(CCOc2ccccc2)CCN(Cc2ccc3c(c2)OCCO3)CC1	5	-125	25*	-2	44*	-4
COc1ccccc1NS(=O)(=O)c1cccc(C(=O)NCC(c2ccccc2OC)N2CCCC2)c1 (stereo not given)	9	5	-1	10	x	x
CN(C)C(CNC(=O)C1CCN(S(=O)(=O)c2ccccc2)CC1)c1ccccc1 (stereo not given)	-17	-1	0	6	x	x
